# From PubChem BioAssay (NCATS)
# Values without a mark were called inactive. Results filed as inconclusive are left out. Activity calls are given as the source filed them. Calls follow the shape of the dose curve; as a rule, active = well fitted curve in the direction sought with a large enough effect; inconclusive = small, poorly fitted or top-dose-only effect, or another doubt; inactive = no such curve, though single readings can be large; an effect the other way counts as inactive or inconclusive.
# Molecular target: Cytochrome P450 2C9 (Homo sapiens) (UniProt P11712)
# Sequence (P11712 whole entry, looked up): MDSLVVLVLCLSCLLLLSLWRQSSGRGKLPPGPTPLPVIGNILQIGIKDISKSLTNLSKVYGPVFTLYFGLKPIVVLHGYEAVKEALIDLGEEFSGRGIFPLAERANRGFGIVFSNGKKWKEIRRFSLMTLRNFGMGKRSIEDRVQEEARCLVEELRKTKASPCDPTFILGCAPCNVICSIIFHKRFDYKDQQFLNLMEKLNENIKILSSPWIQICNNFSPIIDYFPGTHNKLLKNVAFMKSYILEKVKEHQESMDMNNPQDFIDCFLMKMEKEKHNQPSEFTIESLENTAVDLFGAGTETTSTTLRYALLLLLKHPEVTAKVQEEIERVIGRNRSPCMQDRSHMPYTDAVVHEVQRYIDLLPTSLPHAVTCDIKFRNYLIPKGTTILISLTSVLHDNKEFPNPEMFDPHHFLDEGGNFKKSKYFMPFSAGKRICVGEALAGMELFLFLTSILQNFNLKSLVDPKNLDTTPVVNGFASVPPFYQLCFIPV
# Assay: qHTS Assay for Inhibitors and Substrates of Cytochrome P450 2C9 (AID 883); also: nearly all actives have a fitted effect of over 60% in size; also: potency is read from the fitted curve at half-maximal effect; as to activity change, negative = inhibition: % is scaled to controls: 0 for no effect and ±100 for the full control effect
# Conditions: recombinant CYP2C9, luciferin-H luminescence, 60 min; series mostly up to 57.1 µM; activity change, negative = inhibition: at the top concentration
# How it was run: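 Inhibition of CYP2C9 is scored as loss of luminescence, with 57uM sulphaphenazole defining 100% inhibition. Substrate Luciferin-H is used at 100uM, equal to its KM; enzyme at 10nM in 25mM KPO4, 60 min at 37C with NADPH regeneration.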
Compound,outcome,"activity change, negative = inhibition",Potency
CCCSc1ccc2nc(NC(=O)OC)[nH]c2c1,inactive,,
N=c1ccn2c(n1)O[C@H]1[C@H](O)[C@@H](CO)O[C@H]12,,-12%,
COc1ccccc1N1CCN(CCN(C(=O)c2ccc(I)cc2)c2ccccn2)CC1,,-2.77%,
C=C[C@@H]1CN2CC[C@@H]1C[C@H]2[C@H](O)c1ccnc2ccc(OC)cc12,,-17.4%,
Cc1nc2sccn2c(=O)c1CCN1CCC(=C(c2ccccc2)c2ccc(F)cc2)CC1,,,31.6 µM (active)

# Molecular target: Cytochrome P450 3A4 (Homo sapiens) (UniProt P08684)
# Sequence (P08684 whole entry, looked up): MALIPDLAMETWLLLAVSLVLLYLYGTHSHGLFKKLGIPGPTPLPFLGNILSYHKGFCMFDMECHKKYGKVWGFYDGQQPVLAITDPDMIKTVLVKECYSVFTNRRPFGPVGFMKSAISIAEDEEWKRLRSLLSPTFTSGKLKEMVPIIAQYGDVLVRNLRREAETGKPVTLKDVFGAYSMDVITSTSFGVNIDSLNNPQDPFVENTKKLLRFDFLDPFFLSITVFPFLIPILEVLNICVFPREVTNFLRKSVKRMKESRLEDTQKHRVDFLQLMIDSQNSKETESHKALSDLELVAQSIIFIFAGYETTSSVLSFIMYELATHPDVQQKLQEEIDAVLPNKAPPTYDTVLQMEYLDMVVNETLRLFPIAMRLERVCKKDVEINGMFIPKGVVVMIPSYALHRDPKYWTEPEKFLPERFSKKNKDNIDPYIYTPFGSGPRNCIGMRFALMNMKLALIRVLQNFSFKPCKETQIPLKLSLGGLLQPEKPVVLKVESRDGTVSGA
# Assay: qHTS Assay for Inhibitors and Substrates of Cytochrome P450 3A4 (AID 884); also: nearly all actives have a fitted effect of over 50% in size; also: potency is read from the fitted curve at half-maximal effect; as to activity change, negative = inhibition: % is scaled to controls: 0 for no effect and ±100 for the full control effect
# Conditions: recombinant CYP3A4, Luciferin-PPXE luminescence; series mostly up to 57.1 µM; activity change, negative = inhibition: at the top concentration
# How it was run: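 Luminescent readout of luciferin produced by CYP3A4 (20 nM) dealkylation of Luciferin-PPXE, 25 uM (its KM). NADPH-driven reaction ran 60 min at RT after 10 min compound preincubation; data scaled to 57 uM ketoconazole as 100% inhibition.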
Compound,Potency,"activity change, negative = inhibition"
O=C(Nc1ccncc1)c1cc([N+](=O)[O-])ccc1Cl,1.26 µM (active),
Cc1ccc(C(=O)c2ccc(CC(=O)O)n2C)cc1,,-1.81%
CC(C(=O)O)c1ccc2c(c1)[nH]c1ccc(Cl)cc12 (stereo not drawn),,-5.61%
Oc1c(Br)cc(Br)c2cccnc12,,-12.6%
O=C(OCc1ccccc1)c1ccccc1,,5%
COc1cccc(OC)c1OCCNCC1COc2ccccc2O1 (stereo not drawn),3.16 µM (active),
O=C(O)c1ccccc1Nc1cccc(C(F)(F)F)c1,,-5.29%
Cc1c(Nc2ncccc2C(=O)O)cccc1C(F)(F)F,,-16%
Nc1nc(Cl)nc2c1ncn2[C@@H]1O[C@H](CO)[C@@H](O)[C@H]1O,,-9.87%
CC(C(=O)O)c1ccc(C(=O)c2cccs2)cc1 (stereo not drawn),,-16.9%
Cc1nc2sccn2c(=O)c1CCN1CCC(=C(c2ccccc2)c2ccc(F)cc2)CC1,,-23.6%
N=C(N)N,,-19.5%

# Molecular target: Cytochrome P450 3A4 (Homo sapiens) (UniProt P08684)
# Assay: qHTS Assay for Activators of Cytochrome P450 3A4 (AID 885); also: nearly all actives have a fitted effect of over 65% in size
# Conditions: recombinant CYP3A4, Luciferin-PPXE luminescence, 60 min; series mostly up to 57.1 µM; activity change, positive = activation: at the top concentration
# How it was run: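 CYP3A4 activity: Luciferin-PPXE O-dealkylation, 25uM substrate, 200mM KPO4, RT throughout. Read-out is luciferase luminescence; higher values reflect activation.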
row,Compound,"activity change, positive = activation"
1,O=c1cc(-c2ccccc2)oc2c(O)c(O)ccc12,-59.6%
2,Nc1cc(-c2ccncc2)c[nH]c1=O,-80.6%
3,O=C(Nc1ccncc1)c1cc([N+](=O)[O-])ccc1Cl,-100%
4,COc1cccc(OC)c1OCCNCC1COc2ccccc2O1 (stereo not drawn),-73%
5,CC(N)C(=O)OC(C)(C)Cc1ccc(Cl)cc1 (stereo not drawn),-81.4%
6,Clc1ccccc1-c1nc(-c2ccncc2)no1,-40.1% [at 11.4 µM]
7,O=C(/C=C/c1ccc(O)c(O)c1)OCCc1ccccc1,-35.4%

# Molecular target: Cytochrome P450 2D6 (Homo sapiens) (UniProt P10635)
# Sequence (P10635 whole entry, looked up): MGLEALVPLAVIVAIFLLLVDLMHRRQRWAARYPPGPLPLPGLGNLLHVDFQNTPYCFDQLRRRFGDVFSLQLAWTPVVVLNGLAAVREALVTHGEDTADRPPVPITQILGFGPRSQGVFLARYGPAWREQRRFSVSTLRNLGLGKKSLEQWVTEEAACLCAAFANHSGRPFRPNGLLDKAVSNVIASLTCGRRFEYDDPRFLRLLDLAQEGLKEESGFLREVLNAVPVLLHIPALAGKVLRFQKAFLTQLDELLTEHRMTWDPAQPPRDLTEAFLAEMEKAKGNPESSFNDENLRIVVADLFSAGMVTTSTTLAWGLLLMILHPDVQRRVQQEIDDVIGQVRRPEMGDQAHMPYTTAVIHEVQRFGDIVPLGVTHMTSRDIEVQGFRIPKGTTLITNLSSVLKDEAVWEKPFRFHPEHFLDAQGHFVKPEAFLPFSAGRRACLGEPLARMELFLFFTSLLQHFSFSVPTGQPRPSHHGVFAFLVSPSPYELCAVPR
# Assay: qHTS Assay for Inhibitors and Substrates of Cytochrome P450 2D6 (AID 891); also: nearly all actives have a fitted effect of over 60% in size; also: potency is read from the fitted curve at half-maximal effect;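 as to activity change, negative = inhibition: luciferin methyl ether substrate demethylated by CYP2D6 with NADPH regeneration; % is scaled to controls: 0 for no effect and ±100 for the full control effect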
# Conditions: recombinant CYP2D6, luciferin-ME EGE luminescence; series mostly up to 57.1 µM; activity change, negative = inhibition: at the top concentration
# How it was run: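 Luminescent read-out of luciferin formed by 5 nM human CYP2D6 demethylating 30 uM Luciferin-ME EGE (Km level) over 60 min at room temperature after NADPH regeneration addition. Data normalized to full inhibition by 1.43 uM quinidine.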
Compound,outcome,"activity change, negative = inhibition",Potency
CCCSc1ccc2nc(NC(=O)OC)[nH]c2c1,inactive,,
N=c1ccn2c(n1)O[C@H]1[C@H](O)[C@@H](CO)O[C@H]12,,-2.19%,
COc1ccccc1N1CCN(CCN(C(=O)c2ccc(I)cc2)c2ccccn2)CC1,,,3.98 µM (active)
Cc1nc2sccn2c(=O)c1CCN1CCC(=C(c2ccccc2)c2ccc(F)cc2)CC1,,,7.94 µM (active)
